Where “and” joins values, the source holds several entries; their conditions need not be identical. Equal values may be shown once. Where a structure was tested more than once in an assay, its records may differ in their call. Calls of active or inactive are those of the source. Rule for the calls: active = hit-call score of the fitted dose curve at least 0.9, where 1 is the maximum; inactive = score below 0.9.

Read-out in this experiment: Interleukin-1 alpha (IL1a), IL1A (gene 3552)
Briefly: BSK_LPS_IL1a: BioMAP Diversity Plus: LPS Assay for Interleukin-1 alpha (IL1a) Biomarker Activity (AID 2283080). The note with it: primary human HUVEC with PBMC; actives raise or lower the signal. The protocol: BSK_LPS is a cell-based, multiplexed-readout assay that uses umbilical vein endothelium and peripheral blood mononuclear cells, a human vascular primary cell co-culture, with measurements taken at 24 hours after chemical dosing in a 96-well plate.BSK_LPS_IL1a is an assay component measured in the BSK_LPS assay. It measures IL-a antibody related to regulation of gene expression using ELISA technology.Data from the assay component BSK_LPS_IL1a was analyzed into 1 assay endpoint. This assay endpoint, BSK_LPS_IL1a, was analyzed with bidirectional fitting relative to DMSO as the negative control and baseline of activity. Using a type of binding reporter, gain or loss-of-signal activity can be used to understand changes in the signaling as they relate to the gene IL1A. Furthermore, this assay endpoint can be referred to as a primary readout, because this assay has produced multiple assay endpoints where this one serves a signaling function. To generalize the intended target to other relatable targets, this assay endpoint is annotated to the cytokine intended target family, where the subfamily is interleukins.
The levels of cell surface (or secreted, indicated by the prefix "s") biomarker endpoints were measured by ELISA. Overt cytotoxicity to cells in confluent adherent cultures (all systems other than the BT system) was assessed by measuring total protein levels using sulforhodamine B (SRB) staining in parallel cultures at the time of biomarker measurements, indicated as SRB endpoints. For proliferation assays for adherent cell types, individual cell types are cultured at sub-confluence and relative cell numbers quantified by SRB staining at time points optimized for each system (48 h: 3C and CASM3C systems; 72 h: BT and HDF3CGF systems; 96 h: SAg system). SRB was performed by staining cells with 0.1% SRB after fixation with 10% TCA and reading wells at 560 nm.Viability and proliferation of PBMC (T cells) was quantified by Alamar Blue reduction for the SAg and BT systems. For PBMC viability (referred to as PBMC Cytotoxicity within the assay endpoint names), cells were plated (75,000/well in a 96-well plate) and then chemical samples added for 1 h before addition of activators, SEB and TSST-1 (20 ng/mL final concentration each). Cells were incubated for 90 h. Then, Alamar Blue (20 uL/well) (Invitrogen, Cat DAL1100) was added for 6 h, and the plates were read with a fluorescence microplate reader at 546/580 nm (excitation/emission). For PBMC proliferation, cells were plated and activated as above but incubated for only 16 h prior to addition of Alamar Blue. Plates were read after 6 h.
`Oc1cc2ccccc2cc1O`: the result was inactive.

In the case of `Clc1ccc(Nc2nnc(Cc3ccncc3)c3ccccc23)cc1`, the result was inactive.

Turning to `C=CC(=O)OCCC(F)(F)C(F)(F)C(F)(F)C(F)(F)C(F)(F)C(F)(F)C(F)(F)C(F)(F)F`, the result was inactive.

With `Cc1ccc(C(=O)c2ccccc2)cc1`, the result was inactive.

As to `O=S(=O)(O)C(F)(F)C(F)(F)C(F)(F)C(F)(F)C(F)(F)C(F)(F)C(F)(F)C(F)(F)C(F)(F)C(F)(F)F`, the AC50 was 19.4 µM (active) and the outcome was inactive.

`CN(Cc1cnc2nc(N)nc(N)c2n1)c1ccc(C(=O)N[C@@H](CCC(=O)O)C(=O)O)cc1`: the outcome was inactive.

As for `O=C(O)C(F)(F)OC(F)(F)C(F)(F)OC(F)(F)C(F)(F)OC(F)(F)C(F)(F)C(F)(F)C(F)(F)F`, the AC50 is 44.4 µM (active) and 40.1 µM (active).

On to `CCCCC=O`, for which the result was inactive.

For the compound `CC[N+](CC)(CC)Cc1ccccc1`, the outcome was inactive.

Consider `CCCCC(CC)C(=O)OCCOCCOCCOCCOC(=O)C(CC)CCCC` (stereo not given), for which the outcome was inactive.

As for `CCCCCCCCCCCCCCCCCC[N+](C)(C)Cc1ccccc1`, the AC50 is 2.71 µM (active).

As for `C=CC(=C)CC/C=C(\C)CCC=C(C)C`, the outcome was inactive.

As for `OCC(F)(F)C(F)(F)C(F)(F)C(F)(F)C(F)(F)C(F)(F)C(F)(F)C(F)(F)C(F)(F)C(F)(F)C(F)(F)F`, the concentration at half-maximal activity (AC50) was 186 nM (active) and 202 nM (active).

Regarding `Cc1[nH]nc2c1N=C(c1ccccc1Cl)c1cc([N+](=O)[O-])ccc1N2`, the AC50 was 4.2 µM (active).

As for `OCC(CO)(CBr)CBr`, the outcome was inactive.

On to `CN(C)CCOC(c1ccccc1)c1ccccc1`, for which the outcome was inactive.

For the compound `O=C(CCCN1CCC(O)(c2ccc(Cl)cc2)CC1)c1ccc(F)cc1`, the result was inactive.

With `O=C1OC2(c3ccccc31)c1cc(I)c(O)c(I)c1Oc1c2cc(I)c(O)c1I`, the AC50 was 9.13 µM (active).

`CCCCc1oc2ccccc2c1C(=O)c1cc(I)c(OCCN(CC)CC)c(I)c1`: the AC50 was 19.1 µM (active).

For `O=C(O)CCC(F)(F)C(F)(F)C(F)(F)C(F)(F)C(F)(F)C(F)(F)F`, the AC50 is 12.9 µM (active) and 30 µM (active); the result was inactive.

As to `CCCCCCCCCCCC`, the AC50 is 14.4 µM (active) and 29.6 µM (active).

For the compound `CCCCCCCCCCCCOS(=O)(=O)O`, the outcome was inactive.

Regarding `NC(=NCCCCCCN=C(N)/N=C(\N)Nc1ccc(Cl)cc1)/N=C(\N)Nc1ccc(Cl)cc1`, the concentration at half-maximal activity (AC50) was 4.94 µM (active).

In the case of `O=C1c2ccc(O)c(O)c2C(=O)c2c(O)ccc(O)c21`, the result was inactive.

For `C=COC(=O)C(C)(C)CCCCCC`, the AC50 is 33.6 µM (active).

Turning to `CCCCCCCCCCCCCCC`, the outcome was inactive.

As for `Cc1cccc2c1ccc1ccccc12`, the result was inactive.

For the compound `C=CC(C)(CCC=C(C)C)OC(C)=O` (stereo not given), the outcome was inactive.

On to `COc1cccc(O)c1`, for which the result was inactive.

Turning to `CCOC(=O)CN[C@@H](C(=O)N1CC[C@H]1C(=O)NCc1ccc(/C(N)=N/O)cc1)C1CCCCC1`, the outcome was inactive.

With `CS(=O)(=O)c1ccc([C@@H](CC2CCCC2)C(=O)Nc2cnccn2)cc1Cl`, the result was inactive.

Turning to `N=C(N)c1ccc(OCCCCCOc2ccc(C(=N)N)cc2)cc1`, the half-maximal activity concentration (AC50) was 17.5 µM (active).

Take `CC(=O)Nc1ccc(O)cc1`: the result was inactive.

As for `COC1=CC(=O)C[C@@H](C)[C@]12Oc1c(Cl)c(OC)cc(OC)c1C2=O`, the outcome was inactive.

In the case of `O=P(O)(O)CCC(F)(F)C(F)(F)C(F)(F)C(F)(F)C(F)(F)C(F)(F)F`, the outcome was inactive.

In the case of `Oc1ccc(Cc2ccccc2O)cc1`, the result was inactive.

For the compound `CCC(C)c1ccccc1O` (stereo not given), the outcome was inactive.

Take `CN(CCO)S(=O)(=O)C(F)(F)C(F)(F)C(F)(F)C(F)(F)C(F)(F)C(F)(F)C(F)(F)C(F)(F)F`: the outcome was inactive.
